The values that follow come from publication PMC7862700, “An all-to-all approach to the identification of sequence-specific readers for epigenetic DNA modifications on cytosine”.

Experiment in all cases: DAPPL (digital affinity profiling via proximity ligation, sequencing); 10 mM Tris-HCl pH 7.5, 50 mM NaCl, 1 mM DTT, 4% glycerol, room temperature, 30 min; GST-TFs on glutathione beads, 16-mer random dsDNA library, 0.1% formaldehyde crosslink after washing; high values mean tight binding
Experiment [1] addresses T1, FEV (Homo sapiens, UniProt Q99581 1-238).
T1 sequence: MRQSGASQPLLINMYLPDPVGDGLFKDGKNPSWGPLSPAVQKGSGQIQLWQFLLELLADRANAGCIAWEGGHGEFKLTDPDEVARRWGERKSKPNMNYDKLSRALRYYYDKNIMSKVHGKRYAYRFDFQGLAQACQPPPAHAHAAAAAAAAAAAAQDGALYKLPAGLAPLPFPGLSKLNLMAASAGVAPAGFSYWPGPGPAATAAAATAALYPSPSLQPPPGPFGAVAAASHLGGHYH
The settings on record: protein: recombinant; tags: N-terminal GST; dsDNA, one strand shown. A digest of the protocol:
(§1)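 Binding signal is defined as a hexamer's read frequency for one factor over its frequency for the tag-only sample. To obtain reads, GST-fused human transcription factors were expressed in yeast, captured on glutathione beads, barcoded with DNA and pooled with that sample. Pools met 200 nmole of a 16-mer random double-stranded DNA library in Tris/NaCl/DTT/glycerol buffer for 30 min at room temperature before washing, 0.1% formaldehyde crosslinking, proximity ligation (BsaI/T4 ligase, 1 h, 37 °C), PCR and Illumina NextSeq500 sequencing.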

Experiment [2] deals with ETV5 (Homo sapiens, UniProt P41161 1-510). The settings on record: protein: recombinant; tags: N-terminal GST; dsDNA, one strand shown. A digest of the protocol:
as §1

For experiment [3], the target named is HSF1 (Homo sapiens, UniProt Q00613 1-529). The settings on record: protein: recombinant; tags: N-terminal GST; chain copies: 3; dsDNA, one strand shown. A digest of the protocol:
as §1

The target in experiment [4] is T2, SPIC (Homo sapiens, UniProt Q8N5J4 1-248).
T2 sequence: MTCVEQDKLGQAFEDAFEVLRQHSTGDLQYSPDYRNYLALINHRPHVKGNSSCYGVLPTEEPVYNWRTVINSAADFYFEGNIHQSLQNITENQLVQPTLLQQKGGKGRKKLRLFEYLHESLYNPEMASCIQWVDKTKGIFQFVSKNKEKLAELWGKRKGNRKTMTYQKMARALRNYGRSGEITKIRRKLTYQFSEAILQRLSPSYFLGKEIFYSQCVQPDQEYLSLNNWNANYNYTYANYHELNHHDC
The settings on record: protein: recombinant; tags: N-terminal GST; dsDNA, one strand shown. A digest of the protocol:
as §1

Experiment [5] has as its target ELF4 (Homo sapiens, UniProt Q99607 1-663). The settings on record: protein: recombinant; tags: N-terminal GST; dsDNA, one strand shown. A digest of the protocol:
as §1

For experiment [6], the target named is T3, ELK4 (Homo sapiens, UniProt P28324-2 1-405).
T3 sequence: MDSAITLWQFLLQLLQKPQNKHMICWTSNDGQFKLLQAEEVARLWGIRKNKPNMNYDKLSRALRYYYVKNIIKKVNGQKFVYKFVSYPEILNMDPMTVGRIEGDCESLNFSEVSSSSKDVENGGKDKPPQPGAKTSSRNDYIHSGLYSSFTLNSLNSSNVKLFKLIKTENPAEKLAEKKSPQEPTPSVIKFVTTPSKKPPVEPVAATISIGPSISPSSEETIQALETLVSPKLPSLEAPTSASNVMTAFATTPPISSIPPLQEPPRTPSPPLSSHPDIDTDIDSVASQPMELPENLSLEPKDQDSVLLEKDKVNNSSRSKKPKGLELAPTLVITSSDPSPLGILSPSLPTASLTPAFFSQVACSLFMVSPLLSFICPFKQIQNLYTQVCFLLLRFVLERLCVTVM
The settings on record: protein: recombinant; tags: N-terminal GST; dsDNA, one strand shown. A digest of the protocol: as §1

For experiment [7], the target named is T4, ETV2 (Homo sapiens, UniProt O00321 1-342).
T4 sequence: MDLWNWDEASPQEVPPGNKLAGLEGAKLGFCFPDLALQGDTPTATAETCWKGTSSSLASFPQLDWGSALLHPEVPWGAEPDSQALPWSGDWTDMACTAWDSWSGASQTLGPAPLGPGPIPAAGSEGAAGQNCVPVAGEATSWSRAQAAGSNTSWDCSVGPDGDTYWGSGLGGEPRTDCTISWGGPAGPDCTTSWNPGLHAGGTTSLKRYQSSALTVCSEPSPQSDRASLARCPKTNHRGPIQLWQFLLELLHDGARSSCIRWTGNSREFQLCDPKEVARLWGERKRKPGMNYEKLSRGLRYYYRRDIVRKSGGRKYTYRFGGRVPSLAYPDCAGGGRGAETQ
The settings on record: protein: recombinant; tags: N-terminal GST; dsDNA, one strand shown. A digest of the protocol:
as §1

The target of experiment [8] is T5, ELF3 (Homo sapiens, UniProt P78545 1-371).
T5 sequence: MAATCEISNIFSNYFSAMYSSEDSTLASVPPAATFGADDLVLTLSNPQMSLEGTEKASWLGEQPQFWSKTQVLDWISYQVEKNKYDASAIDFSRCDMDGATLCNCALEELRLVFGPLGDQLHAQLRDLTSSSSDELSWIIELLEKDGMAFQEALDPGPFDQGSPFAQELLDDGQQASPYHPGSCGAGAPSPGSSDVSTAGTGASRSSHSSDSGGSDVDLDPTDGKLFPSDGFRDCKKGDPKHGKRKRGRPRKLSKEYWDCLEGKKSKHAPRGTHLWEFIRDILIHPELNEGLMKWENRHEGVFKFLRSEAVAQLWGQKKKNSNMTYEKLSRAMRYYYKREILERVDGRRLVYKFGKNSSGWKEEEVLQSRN
The settings on record: protein: recombinant; tags: N-terminal GST; dsDNA, one strand shown. A digest of the protocol: as §1

Experiment [9] deals with CRX (Homo sapiens, UniProt O43186 1-299). The settings on record: protein: recombinant; tags: N-terminal GST; dsDNA, one strand shown. A digest of the protocol:
as §1

Experiment [10] deals with ETV1 (Homo sapiens, UniProt P50549 1-477). The settings on record: protein: recombinant; tags: N-terminal GST; dsDNA, one strand shown. A digest of the protocol: as §1
Chain of ETV1 (P50549 whole entry): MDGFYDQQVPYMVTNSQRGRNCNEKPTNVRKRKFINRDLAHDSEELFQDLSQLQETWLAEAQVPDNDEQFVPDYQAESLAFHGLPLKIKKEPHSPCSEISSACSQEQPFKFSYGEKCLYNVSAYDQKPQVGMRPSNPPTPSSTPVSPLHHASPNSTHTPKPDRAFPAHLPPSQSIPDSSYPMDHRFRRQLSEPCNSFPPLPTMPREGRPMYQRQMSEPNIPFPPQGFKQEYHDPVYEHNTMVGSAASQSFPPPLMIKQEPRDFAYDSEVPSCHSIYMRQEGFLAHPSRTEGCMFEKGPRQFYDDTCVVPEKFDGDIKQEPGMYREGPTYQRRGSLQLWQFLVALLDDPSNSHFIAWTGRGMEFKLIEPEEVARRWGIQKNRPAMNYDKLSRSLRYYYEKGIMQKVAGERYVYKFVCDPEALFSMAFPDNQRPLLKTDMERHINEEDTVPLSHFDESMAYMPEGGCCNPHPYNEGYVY
For experiment [11], the target named is T6, ERF (Homo sapiens, UniProt P50548 1-548).
T6 sequence: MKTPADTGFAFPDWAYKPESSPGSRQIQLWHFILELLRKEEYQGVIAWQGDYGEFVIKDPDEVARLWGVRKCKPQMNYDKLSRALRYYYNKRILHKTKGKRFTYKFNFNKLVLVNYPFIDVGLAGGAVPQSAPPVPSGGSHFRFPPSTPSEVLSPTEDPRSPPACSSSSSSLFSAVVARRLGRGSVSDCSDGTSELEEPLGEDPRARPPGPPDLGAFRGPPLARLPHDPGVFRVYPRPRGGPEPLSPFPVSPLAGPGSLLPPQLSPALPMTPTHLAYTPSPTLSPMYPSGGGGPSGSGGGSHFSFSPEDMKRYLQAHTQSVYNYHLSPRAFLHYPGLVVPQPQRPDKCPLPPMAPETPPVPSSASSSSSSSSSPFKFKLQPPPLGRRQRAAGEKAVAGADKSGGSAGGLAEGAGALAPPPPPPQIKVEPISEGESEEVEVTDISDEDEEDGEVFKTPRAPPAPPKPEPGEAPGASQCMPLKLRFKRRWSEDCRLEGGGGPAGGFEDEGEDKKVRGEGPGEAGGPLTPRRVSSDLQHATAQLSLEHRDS
The settings on record: protein: recombinant; tags: N-terminal GST; dsDNA, one strand shown. A digest of the protocol:
as §1

Experiment [12] deals with T7, ETV3L (Homo sapiens, UniProt Q6ZN32 1-361).
T7 sequence: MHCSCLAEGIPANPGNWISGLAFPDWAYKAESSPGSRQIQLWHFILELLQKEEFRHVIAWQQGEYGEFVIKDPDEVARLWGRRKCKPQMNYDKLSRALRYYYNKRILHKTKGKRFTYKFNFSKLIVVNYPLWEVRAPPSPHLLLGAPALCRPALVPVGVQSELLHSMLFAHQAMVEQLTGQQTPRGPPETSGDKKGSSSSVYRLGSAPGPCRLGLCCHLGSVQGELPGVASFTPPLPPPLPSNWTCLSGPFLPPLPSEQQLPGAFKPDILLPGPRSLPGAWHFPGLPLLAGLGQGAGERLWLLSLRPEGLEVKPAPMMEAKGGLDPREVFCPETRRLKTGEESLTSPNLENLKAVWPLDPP
The settings on record: protein: recombinant; tags: N-terminal GST; dsDNA, one strand shown. A digest of the protocol:
as §1

The target in experiment [13] is T8, ETS2 (Homo sapiens, UniProt P15036 1-469).
T8 sequence: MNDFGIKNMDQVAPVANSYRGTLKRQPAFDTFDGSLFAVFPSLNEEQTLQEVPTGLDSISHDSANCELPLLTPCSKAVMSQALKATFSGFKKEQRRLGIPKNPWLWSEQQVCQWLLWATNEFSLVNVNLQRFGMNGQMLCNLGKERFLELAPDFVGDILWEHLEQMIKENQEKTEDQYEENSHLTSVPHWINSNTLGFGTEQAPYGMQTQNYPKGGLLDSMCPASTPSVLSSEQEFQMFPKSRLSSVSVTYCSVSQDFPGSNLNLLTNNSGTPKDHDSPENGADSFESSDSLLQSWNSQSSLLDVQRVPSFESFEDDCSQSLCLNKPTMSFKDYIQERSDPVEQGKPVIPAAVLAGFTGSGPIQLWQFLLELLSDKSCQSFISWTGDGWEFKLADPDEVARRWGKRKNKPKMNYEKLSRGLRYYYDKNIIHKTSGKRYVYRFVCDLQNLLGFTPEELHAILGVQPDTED
The settings on record: protein: recombinant; tags: N-terminal GST; dsDNA, one strand shown. A digest of the protocol: as §1

The target in experiment [14] is T9, SPDEF (Homo sapiens, UniProt O95238 1-335).
T9 sequence: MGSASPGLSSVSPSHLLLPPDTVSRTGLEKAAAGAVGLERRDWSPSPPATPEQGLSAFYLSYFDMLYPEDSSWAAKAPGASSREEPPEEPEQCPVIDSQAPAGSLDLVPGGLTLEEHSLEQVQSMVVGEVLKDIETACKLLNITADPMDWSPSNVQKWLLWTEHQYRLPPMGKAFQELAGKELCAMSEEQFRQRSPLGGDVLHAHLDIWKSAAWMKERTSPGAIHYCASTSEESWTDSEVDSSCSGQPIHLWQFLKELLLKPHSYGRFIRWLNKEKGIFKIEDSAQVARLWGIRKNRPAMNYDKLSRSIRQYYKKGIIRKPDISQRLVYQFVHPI
The settings on record: protein: recombinant; tags: N-terminal GST; dsDNA, one strand shown. A digest of the protocol: as §1

In experiment [15] the target is T10, ETV7 (Homo sapiens, UniProt Q9Y603 1-341).
T10 sequence: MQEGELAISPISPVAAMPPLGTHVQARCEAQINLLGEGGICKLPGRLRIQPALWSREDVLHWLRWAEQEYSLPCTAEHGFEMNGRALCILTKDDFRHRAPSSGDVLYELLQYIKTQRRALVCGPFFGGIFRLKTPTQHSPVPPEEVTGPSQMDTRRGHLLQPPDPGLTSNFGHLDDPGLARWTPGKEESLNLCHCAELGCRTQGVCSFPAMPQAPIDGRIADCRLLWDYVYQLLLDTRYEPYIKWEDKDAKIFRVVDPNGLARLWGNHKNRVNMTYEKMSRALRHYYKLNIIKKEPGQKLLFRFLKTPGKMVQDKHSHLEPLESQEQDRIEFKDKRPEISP
The settings on record: protein: recombinant; tags: N-terminal GST; dsDNA, one strand shown. A digest of the protocol:
as §1

For experiment [16], the target named is T11, ELF5 (Homo sapiens, UniProt Q9UKW6-2 1-255).
T11 sequence: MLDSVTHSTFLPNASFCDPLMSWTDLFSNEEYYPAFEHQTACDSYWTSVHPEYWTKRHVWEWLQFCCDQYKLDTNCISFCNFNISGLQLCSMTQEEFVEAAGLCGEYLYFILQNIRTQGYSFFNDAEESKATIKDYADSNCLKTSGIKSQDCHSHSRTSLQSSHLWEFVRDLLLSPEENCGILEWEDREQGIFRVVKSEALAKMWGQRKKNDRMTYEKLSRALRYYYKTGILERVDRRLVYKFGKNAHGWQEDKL
The settings on record: protein: recombinant; tags: N-terminal GST; dsDNA, one strand shown. A digest of the protocol:
as §1

Experiment [17] deals with T12, ETV3 (Homo sapiens, UniProt P41162-2 1-143).
T12 sequence: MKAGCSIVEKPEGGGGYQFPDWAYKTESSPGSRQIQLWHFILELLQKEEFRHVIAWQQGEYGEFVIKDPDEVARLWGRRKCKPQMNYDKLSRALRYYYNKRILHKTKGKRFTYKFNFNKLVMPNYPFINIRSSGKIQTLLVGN
The settings on record: protein: recombinant; tags: N-terminal GST; dsDNA, one strand shown. A digest of the protocol: as §1

In experiment [18] the target is ETV6 (Homo sapiens, UniProt P41212 1-452). The settings on record: protein: recombinant; tags: N-terminal GST; dsDNA, one strand shown. A digest of the protocol:
as §1

Chain of CRX (O43186 whole entry): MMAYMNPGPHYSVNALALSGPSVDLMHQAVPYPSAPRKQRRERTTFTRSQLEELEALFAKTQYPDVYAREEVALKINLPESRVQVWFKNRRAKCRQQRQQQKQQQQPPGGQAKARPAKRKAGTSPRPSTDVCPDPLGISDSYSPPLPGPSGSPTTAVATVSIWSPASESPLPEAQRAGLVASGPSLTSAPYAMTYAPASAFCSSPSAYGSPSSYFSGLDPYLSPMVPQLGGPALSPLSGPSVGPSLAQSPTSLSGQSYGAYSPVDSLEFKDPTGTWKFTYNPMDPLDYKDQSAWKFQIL
Chain of ETV6 (P41212 whole entry): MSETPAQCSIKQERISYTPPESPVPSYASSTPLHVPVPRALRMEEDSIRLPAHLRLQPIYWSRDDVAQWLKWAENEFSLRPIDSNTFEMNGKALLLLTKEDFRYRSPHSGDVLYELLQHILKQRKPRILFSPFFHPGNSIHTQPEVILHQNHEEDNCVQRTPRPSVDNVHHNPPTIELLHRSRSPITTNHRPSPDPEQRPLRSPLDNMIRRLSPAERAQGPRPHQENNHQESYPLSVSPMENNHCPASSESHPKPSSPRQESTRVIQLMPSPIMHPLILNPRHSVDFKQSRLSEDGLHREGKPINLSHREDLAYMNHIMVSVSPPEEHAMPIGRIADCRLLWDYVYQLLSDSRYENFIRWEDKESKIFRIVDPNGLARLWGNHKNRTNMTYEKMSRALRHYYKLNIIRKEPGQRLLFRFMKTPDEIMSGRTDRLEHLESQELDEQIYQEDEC
Chain of HSF1 (Q00613 whole entry): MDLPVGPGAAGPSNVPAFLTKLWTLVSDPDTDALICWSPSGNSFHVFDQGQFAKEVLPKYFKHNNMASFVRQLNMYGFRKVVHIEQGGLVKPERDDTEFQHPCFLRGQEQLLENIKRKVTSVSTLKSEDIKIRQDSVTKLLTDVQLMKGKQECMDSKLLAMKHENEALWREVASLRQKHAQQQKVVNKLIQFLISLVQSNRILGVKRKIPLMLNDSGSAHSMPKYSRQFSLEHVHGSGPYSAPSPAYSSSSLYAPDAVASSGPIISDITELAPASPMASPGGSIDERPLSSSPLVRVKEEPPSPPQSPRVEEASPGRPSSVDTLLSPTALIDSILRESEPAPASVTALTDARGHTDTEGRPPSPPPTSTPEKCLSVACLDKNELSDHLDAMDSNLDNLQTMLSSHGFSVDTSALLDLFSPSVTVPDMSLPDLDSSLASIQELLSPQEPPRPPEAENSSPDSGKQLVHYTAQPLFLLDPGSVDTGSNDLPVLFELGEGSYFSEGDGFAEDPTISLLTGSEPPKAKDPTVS
Chain of ETV5 (P41161 whole entry): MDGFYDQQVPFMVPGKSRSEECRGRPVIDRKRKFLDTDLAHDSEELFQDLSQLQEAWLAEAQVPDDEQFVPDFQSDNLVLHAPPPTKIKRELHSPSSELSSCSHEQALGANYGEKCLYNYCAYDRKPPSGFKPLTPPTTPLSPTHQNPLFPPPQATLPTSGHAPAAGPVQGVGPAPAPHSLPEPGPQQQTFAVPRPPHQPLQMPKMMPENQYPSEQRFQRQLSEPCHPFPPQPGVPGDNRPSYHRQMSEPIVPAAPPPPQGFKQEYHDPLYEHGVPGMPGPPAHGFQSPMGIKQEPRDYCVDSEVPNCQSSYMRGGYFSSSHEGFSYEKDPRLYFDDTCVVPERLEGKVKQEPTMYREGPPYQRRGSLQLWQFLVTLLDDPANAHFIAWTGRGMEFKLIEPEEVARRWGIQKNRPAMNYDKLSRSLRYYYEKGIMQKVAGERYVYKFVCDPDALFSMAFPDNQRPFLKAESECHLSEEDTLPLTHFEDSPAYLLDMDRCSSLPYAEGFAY
Chain of ELF4 (Q99607 whole entry): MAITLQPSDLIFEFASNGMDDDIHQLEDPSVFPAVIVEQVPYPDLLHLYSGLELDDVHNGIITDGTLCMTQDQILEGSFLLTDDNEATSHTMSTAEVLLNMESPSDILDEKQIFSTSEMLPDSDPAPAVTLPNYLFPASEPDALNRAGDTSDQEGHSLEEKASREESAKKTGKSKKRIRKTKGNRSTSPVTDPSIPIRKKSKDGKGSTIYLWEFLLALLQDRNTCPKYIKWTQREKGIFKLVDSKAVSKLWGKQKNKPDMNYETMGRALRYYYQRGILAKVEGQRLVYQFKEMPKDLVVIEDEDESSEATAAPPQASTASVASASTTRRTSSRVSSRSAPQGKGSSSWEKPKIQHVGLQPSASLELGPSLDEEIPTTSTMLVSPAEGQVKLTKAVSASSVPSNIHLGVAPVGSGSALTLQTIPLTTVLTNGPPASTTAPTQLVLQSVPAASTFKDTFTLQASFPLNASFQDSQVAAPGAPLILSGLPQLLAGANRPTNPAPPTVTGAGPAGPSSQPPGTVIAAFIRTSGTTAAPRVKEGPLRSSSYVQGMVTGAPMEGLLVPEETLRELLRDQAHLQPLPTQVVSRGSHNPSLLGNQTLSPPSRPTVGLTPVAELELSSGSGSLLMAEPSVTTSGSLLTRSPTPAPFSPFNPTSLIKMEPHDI

On to AAAATC, for which the binding signal was 1.19 fold enrichment (6-mer frequency, TF over GST control) in experiment [1]; 1.19 fold enrichment (6-mer frequency, TF over GST control) in experiment [2]; 1.51 fold enrichment (6-mer frequency, TF over GST control) in [3]; 1.07 fold enrichment (6-mer frequency, TF over GST control) in experiment [4]; 1.23 fold enrichment (6-mer frequency, TF over GST control) in experiment [5]; 1.05 fold enrichment (6-mer frequency, TF over GST control) in [6]. The binding signal in experiment [7] is 1.28 fold enrichment (6-mer frequency, TF over GST control); in experiment [8], 1.11 fold enrichment (6-mer frequency, TF over GST control); in experiment [9] it was 1.62 fold enrichment (6-mer frequency, TF over GST control); in experiment [10] it was 1.12 fold enrichment (6-mer frequency, TF over GST control); in experiment [11] it was 1.17 fold enrichment (6-mer frequency, TF over GST control); in experiment [12] it was 1.18 fold enrichment (6-mer frequency, TF over GST control). In addition, the binding signal in experiment [13] is 1.14 fold enrichment (6-mer frequency, TF over GST control); in experiment [14], 1.2 fold enrichment (6-mer frequency, TF over GST control); in experiment [15], 1.16 fold enrichment (6-mer frequency, TF over GST control); in [16], 1.15 fold enrichment (6-mer frequency, TF over GST control); in experiment [17], 1.13 fold enrichment (6-mer frequency, TF over GST control); in [18], 1.19 fold enrichment (6-mer frequency, TF over GST control).
